Records with an inconclusive call do not appear. A number with no mark means an inactive call. Activity calls are given as the source filed them. The call rests on the fitted dose curve; in most records, active means well fitted curve in the direction sought with a large enough effect; inconclusive means small, poorly fitted or top-dose-only effect, or another doubt; inactive means no such curve, though single readings can be large; an effect the other way counts as inactive or inconclusive.
target: Glutaminase kidney isoform, mitochondrial (Homo sapiens) (UniProt O94925); assay: qHTS for Inhibitors of Glutaminase (GLS): LOPAC Validation (AID 624146); details: glutaminase enzyme activity inhibition; series mostly up to 46.1 µM; activity change, negative = inhibition: at the top concentration; further: nearly all actives have a fitted effect of over 60% in size; further: potency means the concentration at half of the fitted maximal effect;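 on activity change, negative = inhibition: glutamate product detected by oxidase and peroxidase coupled Amplex red fluorescence gain; on the % scale 0 is the no-effect control and ±100 the full control effect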
Summary of the method: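 Two-point fluorescence kinetic (t0, 30 min RT) for hKGA; glutamate detected via glutamate oxidase–HRP–Amplex Red. Substrate: 1 mM L-glutamine solution; buffer 45 mM KH2PO4, pH 8.2.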

Sequence of Glutaminase kidney isoform, mitochondrial (Homo sapiens) (O94925 whole entry, looked up, canonical isoform): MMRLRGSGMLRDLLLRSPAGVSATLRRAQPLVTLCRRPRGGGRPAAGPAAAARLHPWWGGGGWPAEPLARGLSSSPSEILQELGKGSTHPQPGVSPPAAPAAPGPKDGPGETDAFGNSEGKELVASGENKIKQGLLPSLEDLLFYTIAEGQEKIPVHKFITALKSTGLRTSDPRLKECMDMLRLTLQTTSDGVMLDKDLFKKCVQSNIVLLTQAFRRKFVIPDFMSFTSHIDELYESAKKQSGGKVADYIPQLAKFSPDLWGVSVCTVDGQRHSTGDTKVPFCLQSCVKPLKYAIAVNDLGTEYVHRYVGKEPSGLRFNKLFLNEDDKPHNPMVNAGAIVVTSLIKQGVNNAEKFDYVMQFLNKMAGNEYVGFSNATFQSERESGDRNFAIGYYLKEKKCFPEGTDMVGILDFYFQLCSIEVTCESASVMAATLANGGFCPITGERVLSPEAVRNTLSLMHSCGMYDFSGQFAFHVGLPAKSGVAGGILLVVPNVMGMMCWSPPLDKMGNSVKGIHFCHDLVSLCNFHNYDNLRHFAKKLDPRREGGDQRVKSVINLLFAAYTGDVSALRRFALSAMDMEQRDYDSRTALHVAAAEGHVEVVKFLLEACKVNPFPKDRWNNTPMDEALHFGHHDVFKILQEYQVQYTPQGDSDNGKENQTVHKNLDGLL

In order of rising “activity change, negative = inhibition” value:
1. Oc1ccc(-c2nc(-c3ccc(F)cc3)c(-c3ccncc3)[nH]2)cc1  -24.3%
2. OC(CN1CCN(c2cccc(Cl)c2)CC1)C(c1ccccc1)c1ccccc1 (configuration not stated)  -12.3%
3. O=C1c2ccccc2-c2n[nH]c3cccc1c23  -10.9%
4. Nc1nc(OCc2ccccc2)c2[nH]cnc2n1  -8.21%
5. O=c1cc(N2CCOCC2)oc2c(-c3ccccc3)cccc12  -4.8%
6. O=C(c1ccccc1)c1ccc2n1CCC2C(=O)O (configuration not stated)  -4.74%
7. NC(=NCc1ccccc1)NC(=O)c1nc(Cl)c(N)nc1N  -1.89%
8. Nc1ccn([C@@H]2O[C@H](CO)[C@@H](O)C2O)c(=O)n1 (some centres not stated)  2.68%
9. CC(=O)O[C@H]1C(=O)[C@@]2(C)C([C@H](OC(=O)c3ccccc3)[C@]3(O)C[C@H](OC(=O)[C@H](O)[C@@H](NC(=O)c4ccccc4)c4ccccc4)C(C)=C1C3(C)C)[C@]1(OC(C)=O)CO[C@@H]1C[C@@H]2O (some centres not stated)  29.2%
10. O=C(O)c1cccnc1Nc1cccc(C(F)(F)F)c1  51.1%
11. NCCCCNCCCN  80.7%

For `O=C1c2c(O)cc(O)cc2OC(c2ccc(O)c(O)c2)C1O` (configuration not stated), the Potency was 0.708 µM (active).
In the case of `O=C1NC(=O)C(c2ccccc2[N+](=O)[O-])=C1Nc1ccc(O)c(Cl)c1`, the Potency was 10 µM (active).

test system: not listed separately; assay: qHTS of Trypanosoma Brucei Inhibitors: LOPAC Validation (AID 624147); details: purified enzyme assay, luminescence, 45 min; series mostly up to 57.5 µM; activity change, negative = inhibition: at the top concentration; further: 0% is about no effect
Summary of the method: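 Glycolytic pyruvate kinase of T. brucei was incubated with substrate, test compound and 130 uM ADP for 45 minutes at room temperature. Luminescent Kinase-Glo Plus signal was measured after 10 minutes.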

In order of falling “activity change, negative = inhibition” value:
1. Oc1ccc(-c2nc(-c3ccc(F)cc3)c(-c3ccncc3)[nH]2)cc1  6.39%
2. NNc1nncc2ccccc12  3.35%
3. OC(CN1CCN(c2cccc(Cl)c2)CC1)C(c1ccccc1)c1ccccc1 (configuration not stated)  3.15%
4. Nc1nc(OCc2ccccc2)c2[nH]cnc2n1  3.01%
5. NC(=NCc1ccccc1)NC(=O)c1nc(Cl)c(N)nc1N  -1.1%
6. Nc1ccn([C@@H]2O[C@H](CO)[C@@H](O)C2O)c(=O)n1 (some centres not stated)  -5.61%
7. O=c1cc(N2CCOCC2)oc2c(-c3ccccc3)cccc12  -6.57%
8. CC(=O)O[C@H]1C(=O)[C@@]2(C)C([C@H](OC(=O)c3ccccc3)[C@]3(O)C[C@H](OC(=O)[C@H](O)[C@@H](NC(=O)c4ccccc4)c4ccccc4)C(C)=C1C3(C)C)[C@]1(OC(C)=O)CO[C@@H]1C[C@@H]2O (some centres not stated)  -8.01%
9. NCCCCNCCCN  -8.08%
10. O=C(O)c1cccnc1Nc1cccc(C(F)(F)F)c1  -8.27%
11. CC(C)c1ccc2c(c1)c(SC(C)(C)C)c(CC(C)(C)C(=O)O)n2Cc1ccc(Cl)cc1  -12.5%
12. O=C1c2c(O)cc(O)cc2OC(c2ccc(O)c(O)c2)C1O (configuration not stated)  -12.7%
13. O=C(c1ccccc1)c1ccc2n1CCC2C(=O)O (configuration not stated)  -16.9%
14. O=C1c2ccccc2-c2n[nH]c3cccc1c23  -17%
15. O=c1ccc2ccc(O)c(O)c2o1  -17.6%
16. O=C1NC(=O)C(c2ccccc2[N+](=O)[O-])=C1Nc1ccc(O)c(Cl)c1  -17.8%
17. Cc1c(OCC(F)(F)F)ccnc1CS(=O)c1nc2ccccc2[nH]1 (configuration not stated)  -27.1%

target: Glucagon-like peptide 1 receptor (Homo sapiens) (UniProt P43220); assay: qHTS of GLP-1 Receptor Agonists: LOPAC Validation (AID 624148); details: GLP-1R agonist cell assay; series mostly up to 46.1 µM; activation: at the top concentration;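 further: luminescence from a luciferase reporter switched on by cAMP; 0% is about no effect; higher luminescence signal means agonism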
Summary of the method: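 Agonism scored as increased luciferase luminescence driven by cAMP in HEK293 clones carrying GLP-1R. Cells settled 12 hours, received compound for 4-6 hr at 37 deg C, 5% CO2, and were read after 12 min detection reagent at RT.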

Sequence of Glucagon-like peptide 1 receptor (Homo sapiens) (P43220 whole entry, looked up): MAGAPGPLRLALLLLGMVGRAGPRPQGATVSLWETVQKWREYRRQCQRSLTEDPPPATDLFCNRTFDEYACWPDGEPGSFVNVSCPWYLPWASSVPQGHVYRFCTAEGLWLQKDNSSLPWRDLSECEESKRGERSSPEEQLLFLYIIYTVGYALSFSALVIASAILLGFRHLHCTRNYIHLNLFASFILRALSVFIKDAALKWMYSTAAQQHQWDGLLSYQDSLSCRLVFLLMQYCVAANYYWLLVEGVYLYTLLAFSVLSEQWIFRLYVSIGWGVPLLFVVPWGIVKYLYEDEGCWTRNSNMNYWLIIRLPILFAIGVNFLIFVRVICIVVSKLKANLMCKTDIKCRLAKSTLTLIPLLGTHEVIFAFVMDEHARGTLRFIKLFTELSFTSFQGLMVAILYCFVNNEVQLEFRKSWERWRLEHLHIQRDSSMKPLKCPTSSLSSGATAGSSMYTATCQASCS

In order of rising “activation” value:
1. O=C(c1ccccc1)c1ccc2n1CCC2C(=O)O (configuration not stated)  -2.01%
2. OC(CN1CCN(c2cccc(Cl)c2)CC1)C(c1ccccc1)c1ccccc1 (configuration not stated)  -1.64%
3. CC(C)c1ccc2c(c1)c(SC(C)(C)C)c(CC(C)(C)C(=O)O)n2Cc1ccc(Cl)cc1  -1.61%
4. O=C1NC(=O)C(c2ccccc2[N+](=O)[O-])=C1Nc1ccc(O)c(Cl)c1  -1.51%
5. Cc1c(OCC(F)(F)F)ccnc1CS(=O)c1nc2ccccc2[nH]1 (configuration not stated)  -1.29%
6. NCCCCNCCCN  -1.2%
7. O=C1c2c(O)cc(O)cc2OC(c2ccc(O)c(O)c2)C1O (configuration not stated)  -1.15%
8. Nc1ccn([C@@H]2O[C@H](CO)[C@@H](O)C2O)c(=O)n1 (some centres not stated)  -1.07%
9. NNc1nncc2ccccc12  -1.06%
10. O=C(O)c1cccnc1Nc1cccc(C(F)(F)F)c1  -0.971%
11. O=c1ccc2ccc(O)c(O)c2o1  -0.709%
12. Nc1nc(OCc2ccccc2)c2[nH]cnc2n1  1.1%
13. O=c1cc(N2CCOCC2)oc2c(-c3ccccc3)cccc12  1.77%
14. NC(=NCc1ccccc1)NC(=O)c1nc(Cl)c(N)nc1N  1.78%
15. CC(=O)O[C@H]1C(=O)[C@@]2(C)C([C@H](OC(=O)c3ccccc3)[C@]3(O)C[C@H](OC(=O)[C@H](O)[C@@H](NC(=O)c4ccccc4)c4ccccc4)C(C)=C1C3(C)C)[C@]1(OC(C)=O)CO[C@@H]1C[C@@H]2O (some centres not stated)  3.42%
16. Oc1ccc(-c2nc(-c3ccc(F)cc3)c(-c3ccncc3)[nH]2)cc1  4.86%
17. O=C1c2ccccc2-c2n[nH]c3cccc1c23  6%

— PubChem BioAssay (NCATS)
